Screening results from PubChem.
A selection: hits, their analogues and other compounds. The true share with any hit is near 11%.
USP17 block = human USP17-like deubiquitinase inhibition; 47,000 compounds, 6.5% hits; inhibition, % at 50 µM; purified USP17, Ub-rhodamine cleavage fluorescence, 3 h; A8MUK1
Target sequence (A8MUK1 whole entry, looked up): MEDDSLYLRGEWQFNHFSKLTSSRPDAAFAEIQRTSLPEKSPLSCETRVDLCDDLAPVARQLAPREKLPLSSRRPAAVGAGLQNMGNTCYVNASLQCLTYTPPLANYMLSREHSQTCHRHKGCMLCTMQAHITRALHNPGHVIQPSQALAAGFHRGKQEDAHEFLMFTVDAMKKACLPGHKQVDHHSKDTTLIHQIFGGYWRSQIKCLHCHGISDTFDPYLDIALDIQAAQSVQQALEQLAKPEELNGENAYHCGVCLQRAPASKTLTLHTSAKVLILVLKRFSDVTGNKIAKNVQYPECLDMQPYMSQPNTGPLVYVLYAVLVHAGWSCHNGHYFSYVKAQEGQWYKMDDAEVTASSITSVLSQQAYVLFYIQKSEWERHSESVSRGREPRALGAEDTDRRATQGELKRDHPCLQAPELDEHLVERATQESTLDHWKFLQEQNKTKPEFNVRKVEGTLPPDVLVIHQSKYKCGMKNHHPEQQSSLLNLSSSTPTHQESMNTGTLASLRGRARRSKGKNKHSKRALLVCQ
OTUD3 inh = blocks human OTUD3 ubiquitin-rhodamine cleavage; AID 1645858; Q5T2D3; 47,000 compounds, 0.7% hits; inhibition, % at 25 µM; purified OTUD3, Ub-rhodamine fluorescence, 2 h
USP30 block = human USP30 deubiquitinase inhibition | purified USP30, Ub-rhodamine cleavage fluorescence | inhibition, % at 25 µM | 47,000 compounds, 5.3% hits | AID 1645860
USP28 inh = blocks human USP28 ubiquitin-rhodamine cleavage | 47,000 compounds, 3% hits | purified USP28, Ub-rhodamine cleavage fluorescence, 30 min | inhibition, % at 25 µM | Q96RU2 | AID 1645857
A number is an active result; n = inactive; x = no result shown. No stated cut-off is given here; in the data, active means inhibition above about 30%; inactive means the rest.

SMILES	USP17 block	OTUD3 inh	USP30 block	USP28 inh
COc1ccc(NC(=O)c2cccc(C#N)c2)cc1S(=O)(=O)Nc1ccccc1Cl	n	n	n	n
Cc1cccc(NS(=O)(=O)c2cc(C(=O)Nc3ccccc3)ccc2Cl)c1	n	n	n	n
CCc1ccc(OCCn2c(CCNC(=O)C3CCCCC3)nc3ccccc32)cc1	n	n	n	n
Fc1ccc(Cn2ccc(-c3cnc(-c4ccccc4)s3)n2)cc1	n	n	n	62
Cc1nc(Nc2ccccn2)cc(C2CCCN2CC(N)=O)n1 (stereo not drawn)	n	n	n	n
C[C@@H]1CCC2[C@](C)(CO)[C@@H](O)CC[C@]2(C)[C@@]12CCC(CO)(CC(=O)O)O2 (stereo partly drawn)	n	n	n	n
O=C(COC(=O)c1ccc2c(c1)OCO2)Nc1ccc(N2CCCCC2)cc1	33	n	n	n
COc1ccc2[nH]cc(S(=O)(=O)c3ccc(C)c(F)c3)c(=O)c2c1	59	n	43	n
Cc1noc(-c2cccc(=O)n2CC(=O)Nc2ccc(C)c(C)c2)n1	71	n	n	n
COc1ccc(C)cc1NC(=O)COC(=O)CCCc1c[nH]c2ccccc12	n	n	n	n
COc1ccc2cc(C(C)C(=O)NCc3ccc(CS(N)(=O)=O)cc3)ccc2c1 (stereo not drawn)	n	n	n	n
Cc1ccc2nc(-c3ccccc3O)c(NCCc3ccccc3)n2c1	n	n	n	n
CN1CC2CN(C(=O)c3ccccc3)CCN2Cc2ccccc21 (stereo not drawn)	n	n	n	n
COc1cccc(NC(=O)Cn2c(COc3ccccc3)nc3ccccc32)c1	63	n	n	n
COc1ccc(C2CC(=O)Nc3n[nH]c(-c4ccccc4)c32)cc1OC (stereo not drawn)	n	n	70	n
CCc1ccccc1NC(=O)CN1C(=O)C2CCCC2=Nc2ccccc21 (stereo not drawn)	n	n	n	n
CNc1cc(C)nc(C2CN(C(=O)c3ccc(C)n(C)c3=O)CCO2)c1 (stereo not drawn)	n	n	32	n
COc1ccc(OC)c(NC(=O)c2cc3c(CO)cnc(C)c3oc2=O)c1	33.4	n	43.5	n
COc1ccccc1CNC(=O)CCn1c(=O)c2ccccc2n(Cc2cccc([N+](=O)[O-])c2)c1=O	n	n	n	n
COc1ccc(S(=O)(=O)N(C(=O)c2ccncc2)c2ccc(N(C(=O)c3ccncc3)S(=O)(=O)c3ccc(OC)cc3)cc2)cc1	n	n	n	n
COc1ccc(CNC(=O)C2COc3ccc(OC)cc3C2)cc1 (stereo not drawn)	34	n	n	n
Cc1nc2nc(CN(C(=O)C(C)C)c3ccccc3)nn2c(C)c1Cl	n	n	n	n
CCn1c(=O)c(C(=O)Nc2ccc(Br)c(C)c2)nc2ccccc21	n	n	39.7	n
Cn1ccc2c(cc(C(=O)NC3CCN(Cc4ccccc4)CC3)n2C)c1=O	n	n	n	32
CCOC(=O)C(C)Sc1nc(=O)n2cccc(C)c2n1 (stereo not drawn)	n	n	30	n
SMILES	USP17 block	OTUD3 inh	USP30 block	USP28 inh
O=C(COc1nc2ccccc2nc1N1CCOCC1)N1CCc2ccccc21	n	n	n	n
O=C(Nc1cc(F)c2nc(N3CCOCC3)ccc2c1)C1CCC1	42.2	n	n	n
O=C(Nc1ccncc1NC(=O)c1cccc(C(F)(F)F)c1)c1cccc(C(F)(F)F)c1	n	n	n	n
O=C1N(Cc2ccc(F)cc2)CCN1c1ccc2c(c1)OCO2	n	n	n	48.3
CCOc1ccc(-n2ccnc(SCC(=O)Nc3ccccc3F)c2=O)cc1	n	n	32	n
CNC(=O)[C@@H]1C[C@@H]2CN(C(=O)C3CC3)CCN2[C@@]12C(=O)Nc1ccccc12	n	n	n	n
Cc1ccc(C(=O)Nc2nc3n(n2)C(c2ccccc2)CC(=O)N3)cc1 (stereo not drawn)	71	n	n	n
COc1ccc(CN(C(=O)c2cnccn2)C(C(=O)NC2CCCCC2)c2ccc(OC)cc2)cc1 (stereo not drawn)	n	n	n	n
Cc1cc(C)n(CCCC(=O)N2CCC3(CC2)OCCc2cnc(C)nc23)n1	n	n	n	n
COc1ccc(C(=O)NCCc2cc3c(C)ccc(C)c3[nH]c2=O)c(OC)c1	n	n	n	n
Cc1cccc(-n2c(Cc3cc(=O)[nH]c(=O)[nH]3)nnc2SCC(=O)NCc2ccccc2Cl)c1	n	n	31	n
CCC(=O)Nc1nc2cc(NC(=O)Nc3ccc(C)cc3)ccc2s1	n	n	42	n
CCCOc1ccc(C2CN3C(=O)CN(Cc4ccco4)C(=O)[C@]3(C)c3[nH]c4ccccc4c32)cc1OC (stereo partly drawn)	n	n	n	n
COc1ccc(-c2nc(-c3ccn4cnnc4c3)no2)c(OC)c1	n	n	n	n
O=C(c1cc2ccccc2o1)N1CC=C(c2ccccc2)CC1	36	32	50	34
CN(C)S(=O)(=O)c1ccc(C(=O)Oc2ccc(-c3ccc(C#N)cc3)cc2)cc1	n	n	31	n
c1ccc2c(c1)ncn2CC1CCCNC1 (stereo not drawn)	n	n	n	n
Clc1ccc(CN=C(Nc2ccccc2)NC2CC2)c(Cl)c1	n	n	30.8	n
COc1cccc(C(=O)Nc2ccccc2-c2nc(-c3ccncc3)no2)c1	n	n	39	n
O=c1c2ccccc2c(-c2nc(-c3cccnc3)no2)cn1-c1ccc(Cl)cc1	n	n	38	n
O=C(Cn1c(CNC(=O)c2ccccc2)nc2ccccc21)Nc1ccc(F)cc1	88	n	78	37
COc1cccc(CNC(=O)Cc2cn(C)c3ncccc23)c1	n	n	n	n
CCOC(=O)C1C(=O)NC(c2ccccc2)=NC1c1ccc(C(F)(F)F)cc1 (stereo not drawn)	n	n	41	n
O=C(Nc1ccc(F)cc1F)c1cc(-c2ccccn2)n[nH]1	n	n	n	n
COC(=O)c1ccc(NS(=O)(=O)c2c[nH]c3ccc([N+](=O)[O-])cc23)cc1	45.0	n	n	n
SMILES	USP17 block	OTUD3 inh	USP30 block	USP28 inh
CCn1c(SCC(=O)N2c3ccccc3CC2C)nnc1-c1ccc2c(c1)OCCO2 (stereo not drawn)	n	n	72.6	n
CC(C)(C)c1ccccc1OCCOCCN1CCNCC1	n	n	n	n
Cc1nn(-c2ccc(Cl)cc2)c2[nH]c(=O)c(CNc3ccccc3)cc12	39.6	n	n	n
COc1c(C)c2c(c(O)c1C/C=C(\C)C(O)CC(=O)O)C(=O)OC2 (stereo not drawn)	n	n	38.0	n
O=C(Nc1ccccc1)c1noc2c1CCc1sccc1-2	36.8	n	n	n
COc1ccccc1-n1c(CNC(=O)c2ccc(S(=O)(=O)N3CCOCC3)cc2)nnc1SCc1ccc(Br)cc1	n	n	36	n
O=C(COc1ccc(Cl)cc1)NCc1nnc(SCC(=O)N2CCN(c3ccccc3)CC2)o1	41	n	39	n
COc1ccc(CNC(=O)C2CCCN(S(=O)(=O)Cc3ccc(Cl)cc3)C2)cc1 (stereo not drawn)	n	n	47	n
Cc1cc(C(=O)N[C@H]2[C@H](O)[C@H](O)C[C@@H]2c2ccccc2)c(C)o1	n	n	n	n
